Each structure is given as a SMILES string. “And” between values parts separate entries of the source, which are not always exact repeats. Equal values may be shown once. This is part of a sample that, as a whole, favours compounds with a hit. Of some 83,000 tested, about 20% had one in any assay.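 Compound tested at a single concentration for 48 hours in 96-well plates; a percent growth value below 10 was scored as active.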 Values without a mark were called inactive. The source made the active and inactive calls.

The text below walks through data of PubChem BioAssay (NCI).

This test deals with MDA-MB-468 breast. Nature of the test: NCI-60 one-dose screen, 48 h (100 = growth as untreated, 0 = no growth, -100 = all killed). As to conditions: 10 µM unless noted.
`O=C(N=Nc1c(O)[nH]c2ccc(Br)cc12)c1cc(-c2ccccc2)on1`: the growth is 109%.

Take `CCCc1ccnc(NS(=O)(=O)c2ccc(N)cc2)n1`: the growth was 8.05% (active). Consider `CCN1C[C@@H](C)n2c(c(O)c3c(=O)n(Cc4ccc(F)c(Cl)c4)nc(C(=O)NC)c32)C1=O`, for which the growth was 45%. Turning to `c1ccc(CCc2ccccc2-c2cc(-c3ccccc3)on2)cc1`, the growth was 93.8%. To `COc1cccc(/C(C#N)=C/c2nc3c(N4CCOCC4)nc(Cl)nc3n2C)c1` belongs -63% (active); to `COc1cc(NC2CCCCC2O)c2nc(-c3ccc(Cl)cc3)ccc2c1` (stereo unspecified), 98.6% and 62.5%; to `O=C1/C(=C\c2cccn2C(=O)c2ccccc2)c2ccccc2N1c1c(Cl)cccc1Cl`, 46.8%. Consider `Cc1nc(/N=C(N)/N=C(\N)c2cccc(Br)c2)sc1C`, for which the growth is 32.5%. With `COC(=O)[C@]12CC[C@@H](C)[C@H](C)[C@@H]1C1=CC[C@@H]3[C@@]4(C)C(C=O)=C[C@@](C)(COS(C)(=O)=O)C4=CC[C@@]3(C)[C@]1(C)CC2` the figure was -59.8% (active); with `COC1=C(OC)C(=O)C(CCCCCCCCCCO)=C(C)C1=O`, -34.8% (active). In the case of `Cc1ccc(N)cc1[N+](=O)[O-]`, the growth was 115%.
